# Source: PubChem (National Center for Advancing Translational Sciences (NCATS))
# In the library only some 19% were active in any assay of this set; here they are far more common.
# TDP1 cell CPT: DT40-hTDP1 cell growth loss with CPT; chicken DT40 Tdp1-/-;hTDP1 cells + 20 nM CPT, ATP luminescence, 48 h; Potency, µM (series often up to 46.2 µM), without a hit: top-dose activity change, negative = growth inhibition, hits mostly inhibitors; hit rate 12% among 420,000; note: potency is the fitted concentration of half-maximal effect; % is set by controls: 0 for no effect and ±100 for the full control effect; nearly all actives have a fitted effect of over 55% in size
#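 Cell growth measured by CellTiter-Glo luminescence after a minimum 48 h, 37 C compound exposure with 20 nM CPT in Tdp1-knockout DT40 cells stably expressing hTDP1, seeded 400/well; qHTS titration format.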
# TDP1 cell noCPT: qHTS for Inhibitors of human tyrosyl-DNA phosphodiesterase 1 (TDP1): qHTS in cells in absence of CPT; DT40 Tdp1-/- hTDP1 cells, no CPT, ATP luminescence, 48 h; Potency, µM (series often up to 46.2 µM), for the others: at the highest dose activity change, negative = growth inhibition, most hits filed as inhibitors; hit rate 15% among 420,000; AID 686978, 2013; note: potency is the fitted concentration of half-maximal effect; % is set by controls: 0 for no effect and ±100 for the full control effect; nearly all actives have a fitted effect of over 55% in size
#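 Stably hTDP1-transfected Tdp1-null chicken DT40 cells were treated with library compounds minus camptothecin and grown for at least 48 hr at 37 °C, after which cellular ATP was quantified by luminescence.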
# HepG2 viability: counter-screen for TGF-b inhibitors: cytotoxicity in HepG2 cells; hit rate 0.76% among 410,000; HepG2 CAGA-GFP viability, ATP luminescence, 18 h; Potency, µM (highest dose often 46.1 µM), inactives show at the highest dose activity change, negative = cytotoxicity, usual class: cytotoxic; note: potency is the fitted concentration of half-maximal effect
#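 CellTiter-Glo luminescence gave cytotoxicity after 18 hours at 37 degrees C. The cells were HepG2 CAGA-GFP in 1% FBS DMEM, stimulated with 500 pg/mL TGF-beta after compound addition. %Activity was normalised to no-cell wells (complete cell-killing) and DMSO (no toxicity), and curves were fitted and classified.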
# IL-1B inflam inh: inflammasome signaling inhibition, IL-1 beta readout; hit rate 4.7% among 360,000; AID 743279; THP-1 LPS/ATP IL-1B secretion, AlphaLISA, 16 h; stronger effect = lower value; activity change, % at 57.5 µM; in the data active = activity change below about -50%; inconclusive = mostly about -30% to -49%; note: % is set by controls: 0 for no effect and ±100 for the full control effect
#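 Secreted IL-1B measured by AlphaLISA bead assay after 16 h compound exposure of THP-1 cells; compounds (final up to 57.5 uM) added 1 h before LPS (250 ng/mL) and ATP (1.25 mM) stimulation; lower signal means less secretion.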
# TGFb SMAD3 inh: inhibitors of TGF-b signaling. HepG2 CAGA-GFP TGF-b/SMAD3 reporter, GFP fluorescence, 18 h; TGF-beta stimulated, 500 pg/mL final. Potency, µM (top dose mostly 46.1 µM), without a hit: at the highest dose activity, negative = inhibition, usual class: inhibitors. hit rate 1.2% among 410,000. AID 588855; note: potency is the fitted concentration of half-maximal effect; % is set by controls: 0 for no effect and ±100 for the full control effect; nearly all actives have a fitted effect of over 65% in size
#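 Smad-responsive CAGA-GFP expression was quantified in HEPG2 cells exposed to compounds and 500 pg/mL final TGF-beta for 18 h at 37 degrees C; unstimulated wells defined full inhibition.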
# TDP1 block: blocks human tyrosyl-DNA phosphodiesterase 1. Q9NUW8. recombinant TDP1, AlphaScreen DNA substrate cleavage. Potency, µM (titrated, usually from 130 µM), for the others: at the highest dose activity change, negative = inhibition, most hits filed as inhibitors. hit rate 0.28% among 350,000. AID 485290; note: potency is the fitted concentration of half-maximal effect; % is set by controls: 0 for no effect and ±100 for the full control effect; nearly all actives have a fitted effect of over 40% in size
# Target sequence (Q9NUW8 whole entry, looked up): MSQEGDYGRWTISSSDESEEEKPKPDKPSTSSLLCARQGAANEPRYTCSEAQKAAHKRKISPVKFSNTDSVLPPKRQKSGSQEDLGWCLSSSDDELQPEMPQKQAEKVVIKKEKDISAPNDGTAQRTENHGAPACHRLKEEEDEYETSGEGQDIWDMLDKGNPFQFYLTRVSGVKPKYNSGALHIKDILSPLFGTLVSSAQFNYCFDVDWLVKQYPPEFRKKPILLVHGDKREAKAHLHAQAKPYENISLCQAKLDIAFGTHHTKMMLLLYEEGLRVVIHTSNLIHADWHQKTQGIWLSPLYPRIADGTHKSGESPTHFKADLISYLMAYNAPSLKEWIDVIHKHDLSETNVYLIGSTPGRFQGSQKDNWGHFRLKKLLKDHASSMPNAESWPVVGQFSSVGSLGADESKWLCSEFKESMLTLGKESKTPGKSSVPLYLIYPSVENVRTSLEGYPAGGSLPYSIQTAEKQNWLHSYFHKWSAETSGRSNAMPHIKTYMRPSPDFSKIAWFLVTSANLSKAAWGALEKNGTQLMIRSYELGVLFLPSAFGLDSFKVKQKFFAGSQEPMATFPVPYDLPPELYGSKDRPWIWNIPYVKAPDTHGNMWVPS
#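 Recombinant E. coli-expressed Tdp1 (1 nM) preincubated with compound 15 min at RT, then 5'-biotin/3'-phosphotyrosine-FITC DNA substrate (15 nM) added for 5 min. AlphaScreen beads (10 ug/ml) added, 10 min RT; tyrosine-FITC cleavage read as signal loss.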
# Active calls of the source: *; ? = inconclusive; . = no result shown; [ ] = another dose, or the depositor's remark. Unless noted, calls come from the whole dose curve; as a rule, active = well fitted curve in the direction sought with a large enough effect; inconclusive = small, poorly fitted or top-dose-only effect, or another doubt; inactive = no such curve, though single readings can be large; an effect the other way counts as inactive or inconclusive.
SMILES,TDP1 cell CPT,TDP1 cell noCPT,HepG2 viability,IL-1B inflam inh,TGFb SMAD3 inh,TDP1 block
COc1cccc(-c2ccc(NC(=O)C3CCCN(Cc4ccccn4)C3)cc2)c1 (centres undefined),?,?,-30%,19,1%,.
CCN1CCN(CC(=O)N2CCCC(C(=O)c3ccc(Oc4ccccc4)cc3)C2)CC1 (centres undefined),?,?,2%,-14,13%,11%
CC(=O)Nc1nc(CCN2C(=O)c3ccccc3C2=O)cs1,10%,-8%,-16%,-6,-1%,0%
Cc1ccc(-c2cn3c(n2)sc2cc(C(=O)NCCCc4ccccc4)ccc23)c(C)c1,23µM*,18µM*,-1%,.,4%,5%
C=C1CCN(c2ccc(C(=O)NCCC)cc2[N+](=O)[O-])CC1,16µM*,16µM*,-4%,-55*,?,.
COc1cc2c(c(OC)c1OC)-c1ccc(OC)c(=O)cc1[C@@H](N(C)CC#CCO)CC2,0.21µM*,0.18µM*,-5%,48,-26%,.
COc1ccccc1N1CCN(C(=O)Cn2ncc3c(=O)oc4ccc(C)cc4c32)CC1,-27%,?,-21%,.,-7%,6%
CCOC(=O)CSc1nc2sc3c(c2c(=O)n1Cc1ccccc1)CC(C)CC3 (centres undefined),?,12µM*,0%,.,0%,0%[12.3 µM]
CCCCC(C(=O)NC1CCCC1)N(C(=O)c1snc(C(N)=O)c1N)c1ccc(C)cc1 (centres undefined),18µM*,?,1%,-17,-1%,0%
CCc1cccc(NC(=O)C2CCC(CNS(=O)(=O)c3ccc(Br)s3)CC2)c1 (centres undefined),?,?,-21%,.,-1%,0%
CCN(CC)S(=O)(=O)c1ccc(C)c(NC(=O)CNc2cccc(S(=O)(=O)N3CCCC3)c2)c1,18µM*,13µM*,-33%,3,?,0%
COc1cc2ccccc2ccc1=NO,16µM*,12µM*,-12%,?,-23%,.
COCCCNc1nc2c(c(=O)n(C)c(=O)n2C)n1Cc1ccccc1,16µM*,12µM*,-25%,.,0%,4%
C=CCOc1cccc(CNCCCN2CCOCC2)c1,34%,-20%,-9%,-2,4%,-4%
CCOC(=O)c1sc(N2C(=O)c3oc4cc(C)c(C)cc4c(=O)c3C2c2ccc(C)cc2)nc1C (centres undefined),12%,-3%,-15%,.,-1%,0%
Cc1ccc(Nc2ncnc3c2nc2n3CCCC2)cc1F,?,?,-12%,.,-20%,-2%
O=C(CCCCCn1c(=S)[nH]c2cc3c(cc2c1=O)OCO3)N1CCN(C(=O)c2ccco2)CC1,-23%,-29%,-20%,0,-14%,.
CC(C)Oc1ccc(CNC(=O)C2CCN(C(=O)N3CC(C)Oc4ccccc43)CC2)cc1 (centres undefined),?,?,-23%,.,?,-3%
CC1(C(=O)NCCc2ccccc2)Cc2c(-c3cccc(C(N)=O)c3)ccnc2O1 (centres undefined),?,18µM*,-3%,29,17%,.
O=C(Nn1cnnc1)c1ccc(Cl)cc1[N+](=O)[O-],6%,2%,-33%,28,6%,.
O=C(Nc1cccc(C(F)(F)F)c1)C1Cc2c(-c3cccc(F)c3)ccnc2O1 (centres undefined),?,?,-19%,0,?,.
CC/C=C/C(=O)N1CC2(CC(c3cccc(NC(=O)CC(c4ccccc4)c4ccccc4)c3)=NO2)C[C@@H]1C(N)=O (some centres undefined),-86%,16µM*,0%,?,?,5%
O=[N+]([O-])c1ccc2nc(-c3ccccc3)[nH]c2c1,?,?,-56%,-69*,0%,3%
CCCCNc1nc2ccccc2[nH]1,?,?,-9%,43,?,5%
C=CCC1(Cl)C(=O)C(Cl)=C(N2CCOCC2)C1(OC)OC (centres undefined),-1%,1%,5%,6,-6%,-2%
SMILES,TDP1 cell CPT,TDP1 cell noCPT,HepG2 viability,IL-1B inflam inh,TGFb SMAD3 inh,TDP1 block
CC(Oc1ccc(F)cc1)C(=O)Nc1cccc(S(=O)(=O)N(C)c2ccccc2)c1 (centres undefined),?,16µM*,-4%,9,?,.
COc1ccc(NC(=O)CC2C(=O)N(c3ccccc3)C(=O)N2C2CCCCC2)cc1 (centres undefined),2%,-13%,-16%,.,-4%,-1%
O=C(COc1ncnc2ccc(Br)cc12)NCc1ccco1,?,-29%,-2%,37,-1%,.
CC(C)(C)OC(=O)N1CCN(c2ccc(NC(=O)c3ccco3)cc2)CC1,18µM*,16µM*,3%,-2,30%,5%
CCN1C(=O)C(CC(=O)Nc2ccc(OC)cc2)N(CCc2ccccc2)C1=S (centres undefined),4%,-20%,5%,-76*,-3%,5%
COc1ccc(CNc2nc(NCc3ccc(OC)cc3)c3ncn(C(C)C)c3n2)cc1,.,.,.,.,.,24%
O=C(/C=C\c1cccs1)c1c(O)ccc2ccc(=O)oc12,?,?,-34%,-83*,2%,0%
CC(=O)c1ccc(N2CCN(C(=O)CCS(=O)(=O)c3ccc(C)cc3)CC2)cc1,?,15µM*,-5%,14,-3%,4%
COc1ccc(N2CCN(C(=O)CCS(=O)(=O)c3ccc(C)cc3)CC2)cc1,?,-29%,-8%,-2,-22%,8%
CCC(=O)Nc1ccccc1-c1nc2ccccc2n(C(C)C(=O)Nc2cccc(Cl)c2C)c1=O (centres undefined),?,?,-5%,.,?,-9%
CCCCn1c(CNC(=O)C(C)(C)C)nc2ccccc21,-6%,?,-3%,9,-1%,3%
CCc1c(C)nc2ccc(Br)cc2c1SCCC#N,?,?,-26%,-183*,?,0%
CN(CCCCCCCCCCN(C)C(=O)Oc1cccc([N+](C)(C)C)c1)C(=O)Oc1cccc([N+](C)(C)C)c1,2.3µM*,0.82µM*,-4%,2,5%,.
Cc1ccc(CN2CCc3c(OCc4ccc(F)cc4)cccc3C2=O)cc1,?,?,-34%,-62*,-101%,.
Cc1ccc(-n2nc3c(N4CCCC(C(=O)NCc5ccccc5C)C4)nnc(C)c3c2C)cc1 (centres undefined),15µM*,15µM*,-30%,.,?,6%
